Source: PubChem BioAssay
Several values for one entry are separate records, joined by “and”; a condition that tells them apart may be missing. Identical values can stand only once.

Test: small-molecule microarray binders of probe aLefty2, primary screen, biochemical, biotinylated probe, 635/667 nm fluorescence (AID 1094);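 further: score merges spot fluorescence near 667 nm with spot signal-to-noise ratio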
Settings: higher = more signal
With C=CCN(CCCC)C(=O)C1N(c2ccc(CCO)cc2)C(=O)C2C(C(=O)O)C3C=CC21O3 (stereo not given) the composite z-score was 0.113 and 0.0553. With COC(=O)C1=C(C)N(Cc2ccccc2)C2=C3C(=O)N(c4ccccc4)C(=O)[C@@H]3[C@@](O)(C(=O)OC)C(=O)N2[C@@H]1c1ccccc1 the composite z-score was -0.0736 and -0.0453. For CCC[C@@H]1C[C@@]1(CCC)[C@@H](NC(=O)c1ccc(-c2ccccc2)cc1)c1cccc(Cl)c1, the composite z-score was 1.07 and 0.266. In the case of C=CCN(C(=O)C(c1cccs1)N(C(=O)/C=C\C(=O)O)c1ccc(CCO)cc1)C(C)(C)C (stereo not given), the composite z-score is reported as -0.0964 and -0.116. With C=CCN(Cc1ccccc1)C(=O)C1N(CCCCCCO)C(=O)C2C(C(=O)O)C3C=CC21O3 (stereo not given) the composite z-score was -0.0265 and 0.0515. With COc1ccc(COC(=O)NN=C2C[C@@H](O)[C@@H](O)[C@@H]3[C@@H]4C(=O)N(C(C)(C)C)C(=O)[C@@H]4CC[C@H]23)cc1 the composite z-score was -0.277. In the case of O=C1NC(=O)C2C1C=CC(C(O)c1ccc([N+](=O)[O-])cc1)N2Nc1ccc(Cl)cc1Cl (stereo not given), the composite z-score is reported as 0.127 and 0.386. In the case of COC(=O)C1=C(C)N(Cc2ccccc2)C2=C3C(=O)CCC[C@@H]3[C@@](O)(C(=O)OC)C(=O)N2[C@@H]1c1ccccc1, the composite z-score is reported as 0.182 and -0.0863. In the case of C[N+](C)(C)CCCCNC(=O)[C@H]1C[C@H]2C(=O)N[C@@H](CCCC[N+](C)(C)C)C(=O)N2[C@H]1c1cccc(OCCO)c1, the composite z-score is reported as -0.121 and -0.0153. For C=CCN(CCCCC)C(=O)C1N(c2ccc(CCO)cc2)C(=O)C2C(C(=O)O)C3C=CC21O3 (stereo not given), the composite z-score was -0.0374 and 0.699. Work on CC(C)C(=O)N[C@@H]1CCCN1C(=O)C=Cc1ccccc1 yielded a composite z-score of -0.14. In the case of C[C@@H](ON=C1[C@H]2CCn3c(=O)n(-c4ccccc4)c(=O)n3[C@H]2[C@H](O)[C@@H]2O[C@H]12)c1cn([C@H](CO)Cc2ccccc2)nn1, the composite z-score is reported as -0.282. With C=CCN1C(=O)[C@]2(O[C@H](CCn3cc(CCO)nn3)[C@@H]([Si](C)(C)c3ccc(OC)cc3)[C@@H]2C)c2cc(N3C(=O)c4cccc5cccc3c45)ccc21 the composite z-score was -0.166 and -0.177. In the case of COC(=O)[C@@]1(Cc2ccc(F)cc2)[C@H]2c3cc(C(=O)N4CCCC4)n(Cc4c(CO)[nH]cc(C)c4=O)c3C[C@H]2CN1C(=O)c1ccccc1, the composite z-score is reported as 1.33 and 0.155. With C=CCN(CCCCC)C(=O)C1N(c2c(Cl)cccc2CO)C(=O)C2C(C(=O)O)C3C=CC21O3 (stereo not given) the composite z-score was 0.156 and -0.0555. With C=CCN(C(=O)C1N(c2c(Cl)cccc2CO)C(=O)C2C(C(=O)O)C3C=CC21O3)C(C)(C)C (stereo not given) the composite z-score was -0.359 and -0.152. For COC(=O)[C@@]1(Cc2ccc(OC)cc2)[C@H]2c3cc(C(=O)N(C)C)n(Cc4ccc(O)c(OC)c4)c3C[C@H]2CN1C(=O)c1ccccc1, the composite z-score was 0.437 and 0.261. With C=CCN(C(=O)C1N(C(C)(C)CO)C(=O)C2C(C(=O)O)C3C=CC21O3)c1ccc(OC)cc1 (stereo not given) the composite z-score was 0.0499 and 0.0174. For C[N+](C)(C)CCCCNC(=O)[C@@H]1C[C@@H]2C(=O)N[C@@H](CCCC[N+](C)(C)C)C(=O)N2[C@@H]1c1cccc(OCCO)c1, the composite z-score was 0.387 and 0.268. For CCCC[C@@H]1CN2[C@@H](CC[C@@H](C)[C@@H]2c2ccc(Br)cc2)C(=O)O1, the composite z-score was -0.0446 and -0.239. In the case of CCN1C(=O)[C@H]2[C@H]3[C@H](O)[C@H](O)CC(=NOC)[C@@H]3CC[C@H]2C1=O, the composite z-score is reported as -0.0192. With C=C[C@H](OC)[C@@H](O)c1ccc(OCCO)cc1 the composite z-score was -0.242 and -0.0736. For COC(=O)C1=C(C)N(Cc2ccccc2)[C@]23O[C@](C(=O)OC)(C(=O)N2[C@@H]1c1ccccc1)[C@@H](c1ccccc1)[C@@H]3C(=O)c1ccccc1, the composite z-score was -0.185 and 0.0062. With CCOC(=O)[C@@H]1CC=C2CC1C(=O)N1CCC[C@@H]1[C@H]2O[Si](C)(C)C(C)(C)C (stereo not given in full) the composite z-score was -0.0807 and -0.347. In the case of CCOC(=O)[C@@H]1CC2O[C@]23C[C@@H]1C(=O)N1CCC[C@@H]1[C@H]3O[Si](C)(C)C(C)(C)C (stereo not given in full), the composite z-score is reported as -0.357 and -0.0163. With Cc1ccc(S(=O)(=O)OC[C@@H]2CN3[C@@H](CC[C@@H](C)[C@@H]3c3ccc(Br)cc3)C(=O)O2)cc1 the composite z-score was -0.0389 and -0.205. In the case of COC(=O)C1=C(C)N(Cc2ccccc2)[C@]23O[C@](C(=O)OC)(C(=O)N2[C@@H]1c1ccccc1)[C@H]1C(=O)N(c2ccccc2)C(=O)[C@H]13, the composite z-score is reported as -0.0812 and -0.0245. For CCOC(=O)c1ccc(NC(=O)O[C@H]2[C@H](OC(=O)Nc3ccccc3)[C@H](OC(=O)Nc3ccccc3)[C@@H](OC)O[C@@H]2CO)cc1, the composite z-score was 0.375 and 0.0544. In the case of C[N+](C)(C)CCCCCCNC(=O)[C@H]1C[C@H]2C(=O)N[C@@H](CCCC[N+](C)(C)C)C(=O)N2[C@H]1c1ccc(O)cc1, the composite z-score is reported as -0.0322 and -0.0179. With Cc1ccc(S(=O)(=O)N[C@@H]2COC(=O)CC=C[C@@H](C)[C@@H]3C=C[C@H](O)[C@@H](COC(=O)CC=C[C@H]2C)O3)cc1 the composite z-score was -0.185 and -0.162. For CCCNC(=O)OC[C@H]1O[C@H](CCON=C(C)CCC(=O)OC[C@H]2O[C@H](C#Cc3ccccc3)C=C[C@@H]2Oc2ccc(C)cc2)C=C[C@@H]1Oc1ccc(OC)cc1, the composite z-score was -0.251. For C=CCN(CCCC)C(=O)C1N(C(C)(C)CO)C(=O)C2C(C(=O)O)C3C=CC21O3 (stereo not given), the composite z-score was -0.223 and -0.124. For C=C[C@@H](C)[C@H](O)c1ccc(O)c2ccccc12, the composite z-score was -0.254 and -0.233. With C=CCN(Cc1ccccc1)C(=O)C1N(C(C)(C)CO)C(=O)C2C(C(=O)O)C3C=CC21O3 (stereo not given) the composite z-score was -0.0563 and -0.136. For C=CC[C@H](O)c1ccc(OCCO)cc1, the composite z-score was -0.0653 and -0.181. In the case of C=CCN(C(=O)C(c1cccs1)N(C(=O)/C=C\C(=O)O)c1ccc(CCO)cc1)c1ccc(OC)cc1 (stereo not given), the composite z-score is reported as -0.0446 and -0.0463. With C=CC[C@@H](O)c1ccc(OCCO)cc1 the composite z-score was 0.0698 and 0.066. In the case of C=CCN(C(=O)C1N(CCCCCCO)C(=O)C2C(C(=O)O)C3C=CC21O3)c1ccc(OC)cc1 (stereo not given), the composite z-score is reported as 0.259 and 0.337. With COC(=O)C1=C(C)N(Cc2ccccc2)C2=C(C(=O)c3ccccc3)[C@H](c3ccccc3)[C@@](O)(C(=O)OC)C(=O)N2[C@@H]1c1ccccc1 the composite z-score was 0.0039 and -0.115. Work on Cc1ccc(S(=O)(=O)N[C@H]2COC(=O)[C@@H](C)COC(=O)[C@H](C)NC(=O)CC=C[C@H]2C)cc1 yielded a composite z-score of -0.121.
